Calls of active or inactive are those of the source. How the source made its calls: active means hit-call score of the fitted dose curve at least 0.9, where 1 is the maximum; inactive means score below 0.9.
Assays:
[1] = ATG_CRE_CIS: Attagene CIS-FACTORIAL HepG2 Assay for human cAMP Responsive Element (CRE) binding protein 3 (AID 2282926); conditions: HepG2 CRE cis-reporter, Attagene multiplexed mRNA; actives raise or lower the signal
Method in brief: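 Transfected HepG2 were treated for 24 hours, then RNA was extracted and reporter cDNA amplified with sequence-specific primers. Labelled fragments were separated by capillary electrophoresis, and the CRE signal was fitted bidirectionally with DMSO as baseline.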

[2] = target: CCAAT/enhancer-binding protein beta (Homo sapiens) (UniProt P17676); assay: ATG_C_EBP_CIS: Attagene CIS-FACTORIAL HepG2 Assay for human CCAAT/Enhancer Binding Protein (C/EBP) beta (AID 2282927); conditions: HepG2 Attagene cis-factorial transcription factor reporter; actives raise or lower the signal
Method in brief: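 Endogenous C/EBPb-driven reporter transcripts measured in transfected human HepG2 cells at 24 h via RT-PCR and capillary electrophoresis of labelled fragments. Activity fitted in both directions relative to DMSO baseline.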

[3] = ATG_CMV_CIS: Attagene CIS-FACTORIAL HepG2 Assay for human CMV (Internal Marker) (AID 2282928); conditions: HepG2 CMV promoter reporter, transcription factor profiling; actives raise or lower the signal;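 further: endpoint acts as a background internal control marker rather than a target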
Method in brief: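 Cell system: HepG2, transiently transfected multiple reporter units under cis promoters. Exposure: 24 h. Detection: RT-PCR, FAM labeling, HpaI digestion, capillary electrophoresis. Analysis: bidirectional, DMSO baseline.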

[4] = ATG_DR4_LXR_CIS: Attagene CIS-FACTORIAL HepG2 Assay for human Liver X Receptor (LXR), DR4 submotif (AID 2282929); conditions: HepG2 Attagene DR4 cis-reporter, mRNA transcription; actives raise or lower the signal
Method in brief: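 Transiently transfected HepG2 liver cells; cis-regulated reporters; 24 h dosing. RT-PCR plus CE read-out of reporter mRNA. DMSO baseline, bidirectional curve fitting.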

[5] = ATG_AP_1_CIS: Attagene CIS-FACTORIAL HepG2 Assay for human Activator Protein 1 (AP-1) (AID 2282931); conditions: HepG2 Attagene cis-factorial AP-1 reporter mRNA; actives raise or lower the signal
Method in brief: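 We transfected HepG2 cells transiently with a set of cis-regulated reporter transcription units, dosed them for 24 h, and quantified reporter mRNA via RT-PCR and capillary electrophoresis, scoring gain or loss of signal relative to DMSO.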

[6] = ATG_AP_2_CIS: Attagene CIS-FACTORIAL HepG2 Assay for human Activator Protein 2 (AP-2) (AID 2282932); conditions: HepG2 AP-2 cis-reporter, Attagene transcription factor profiling; actives raise or lower the signal
Method in brief: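 HepG2, transient MRTU transfection, cis-regulated reporters; 24 h compound exposure; RNA isolated, RT-PCR, 6-FAM labelling, HpaI digest, CE fluorescence. DMSO = negative control/baseline, bidirectional fit.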

[7] = target: Retinoic acid receptor alpha (Homo sapiens) (UniProt P10276); assay: ATG_DR5_RAR_CIS: Attagene CIS-FACTORIAL HepG2 Assay for human Retinoic Acid Receptor Alpha (RARE), DR5 submotif (AID 2282934); conditions: HepG2 Attagene cis-factorial RARE DR5 reporter, mRNA; actives raise or lower the signal;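 on AC50: reporter responds to endogenous RAR alpha beta and gamma in HepG2 not RARA alone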
Method in brief: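 Reporter transcripts from a DR5-regulated unit, measured via RT-PCR plus capillary electrophoresis, reflect endogenous RAR activity in transiently transfected human HepG2 liver cells. Exposure lasted 24 h; gain or loss of signal scored against DMSO.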

[8] = target: Transcription factor E2F1 (Homo sapiens) (UniProt Q01094); assay: ATG_E2F_CIS: Attagene CIS-FACTORIAL HepG2 Assay for human E2F Transcription Factor 1 (AID 2282935); conditions: HepG2 Attagene cis-reporter, E2F reporter RNA transcripts; actives raise or lower the signal
Method in brief: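 Cis-element reporter mRNA induction in transiently transfected HepG2, 24 h exposure. Activity fitted in both directions relative to DMSO negative control.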

[9] = ATG_E_Box_CIS: Attagene CIS-FACTORIAL HepG2 Assay for human Enhancer Box (E-box) (AID 2282936); conditions: HepG2 E-box cis-reporter transcription, actives raise or lower the signal
Method in brief: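 Cells: HepG2 (human liver), transient MRTU transfection. Exposure 24 h. RNA → oligo(dT) RT → PCR → 6-FAM label → HpaI → CE. Activity fitted both directions relative to DMSO.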

[10] = ATG_EGR_CIS: Attagene CIS-FACTORIAL HepG2 Assay for human Early Growth Response 1 (EGR1) (AID 2282938); conditions: HepG2 Attagene CIS-FACTORIAL EGR reporter mRNA; actives raise or lower the signal
Method in brief: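 Multiplexed cis-reporter system in human hepatoma HepG2 cells, transiently transfected. Cells are dosed for 24 h; reporter transcripts are amplified, fluorescently tagged and sized by capillary electrophoresis, with DMSO as negative control.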

[11] = ATG_M_19_CIS: Attagene CIS-FACTORIAL HepG2 Assay for M19 Transcription Factor (Internal Marker) (AID 2282939); conditions: HepG2 Attagene CIS-FACTORIAL M19 internal marker reporter; actives raise or lower the signal
Method in brief: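 Readout: fluorescent reporter-transcript fragments by capillary electrophoresis after RT-PCR. Human HepG2 liver cells carried transfected MRTU constructs reporting endogenous transcription-factor activity; exposure 24 h. Gain or loss of signal fitted relative to DMSO.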

[12] = ATG_ERE_CIS: Attagene CIS-FACTORIAL HepG2 Assay for Estrogen Response Element (ERE) (AID 2282940); conditions: HepG2 ERE cis-reporter, Attagene RNA transcript; actives raise or lower the signal
Method in brief: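 Readout: reporter mRNA induction by RT-PCR, FAM-labelled primer extension, HpaI digestion and capillary electrophoresis, 24 h after dosing transfected HepG2 cells. Endogenous transcription factors act on cis-element-regulated reporters. Gain or loss fitted against DMSO.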

[13] = ATG_Ets_CIS: Attagene CIS-FACTORIAL HepG2 Assay for human Erythroblast Transformation Specific (ETS) (AID 2282941); conditions: HepG2 ETS cis-reporter transcription, actives raise or lower the signal
Method in brief: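 After transient cis-reporter transfection, HepG2 cells receive test chemical for 24 h. Reporter mRNA levels, measured by RT-PCR and capillary electrophoresis fluorescence, are analysed bidirectionally relative to the DMSO baseline.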

[14] = target: Hepatocyte nuclear factor 3-beta (Homo sapiens) (UniProt Q9Y261); assay: ATG_FoxA2_CIS: Attagene CIS-FACTORIAL HepG2 Assay for human Forkhead box A2 (FOXA2) (AID 2282942); conditions: HepG2 cis-reporter transcription factor activity, 24 h; actives raise or lower the signal
Method in brief: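 Multiplexed cis-element reporter assay in transiently transfected HepG2. Twenty-four hours post-dosing, RNA was reverse-transcribed, amplified, FAM-labelled, HpaI-digested and separated by CE. Activity gain or loss relative to DMSO.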

[15] = ATG_FoxO_CIS: Attagene CIS-FACTORIAL HepG2 Assay for human Forkhead box O (FoxO) (AID 2282943); conditions: HepG2 Attagene cis-reporter, FoxO element, mRNA; actives raise or lower the signal
Method in brief: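 Endogenous transcription factor activity read from multiplexed cis-promoter reporter transcripts in transiently transfected HepG2, 24 h after dosing. Reporter RNA measured via RT-PCR plus capillary electrophoresis of FAM-labeled products; gain or loss relative to DMSO.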

[16] = ATG_GATA_CIS: Attagene CIS-FACTORIAL HepG2 Assay for human GATA Binding Protein (AID 2282944); conditions: HepG2 GATA cis-element reporter, Attagene multiplex mRNA; actives raise or lower the signal
Method in brief: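 Read-out: fluorescent reporter mRNA fragments resolved by capillary electrophoresis after RT-PCR. Human liver HepG2 cells carried transiently transfected cis-regulated reporter constructs; chemicals incubated 24 h; gain or loss of signal fitted relative to DMSO.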

[17] = ATG_GLI_CIS: Attagene CIS-FACTORIAL HepG2 Assay for human Zinc Finger Protein GLI1 (AID 2282945); conditions: HepG2, Attagene cis-factorial reporter mRNA, GLI element; actives raise or lower the signal
Method in brief: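 Bidirectional curve fits relative to DMSO, using reporter mRNA levels from RT-PCR plus capillary electrophoresis. Cells were HepG2 transiently carrying cis-regulated reporter constructs, harvested 24 h after dosing.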

[18] = ATG_BRE_CIS: Attagene CIS-FACTORIAL HepG2 Assay for human Bone Morphogenetic Protein (BMP) Response Element (BRE) (AID 2282933); conditions: HepG2 BMP response element reporter, Attagene transcription factor profiling; actives raise or lower the signal
Method in brief: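 Read-out: reporter mRNA induction quantified by RT-PCR and capillary electrophoresis after 24 h chemical exposure of transfected HepG2 cells. Endogenous factor activity on the BMP response element; gain or loss fitted against DMSO baseline.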

[19] = ATG_M_61_CIS: Attagene CIS-FACTORIAL HepG2 Assay for M61 Transcription Factor (Internal Marker) (AID 2282937); conditions: HepG2 Attagene CIS-FACTORIAL M61 internal marker reporter; actives raise or lower the signal
Method in brief: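 Multiplexed reporter mRNA assay, HepG2 human hepatoma cells, 24 h treatment. Signal: FAM-labelled, HpaI-digested RT-PCR fragments by CE. Fit: bidirectional, baseline DMSO.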

[20] = target: Aryl hydrocarbon receptor (Homo sapiens) (UniProt P35869); assay: ATG_Ahr_CIS: Attagene CIS-FACTORIAL HepG2 Assay for human Aryl Hydrocarbon Receptor (Ahr) (AID 2282930); conditions: HepG2 AhR cis-factorial reporter transcription; actives raise or lower the signal
Method in brief: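 Reporter mRNA levels, quantified by RT-PCR and fluorescent capillary electrophoresis, reflect endogenous AhR transcriptional activity in HepG2 cells carrying transfected cis-promoter reporter constructs. Readout at 24 h post-dose; gain or loss fitted against DMSO baseline.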

Measured: AC50

Chain of Transcription factor E2F1 (Homo sapiens) (Q01094 whole entry, looked up): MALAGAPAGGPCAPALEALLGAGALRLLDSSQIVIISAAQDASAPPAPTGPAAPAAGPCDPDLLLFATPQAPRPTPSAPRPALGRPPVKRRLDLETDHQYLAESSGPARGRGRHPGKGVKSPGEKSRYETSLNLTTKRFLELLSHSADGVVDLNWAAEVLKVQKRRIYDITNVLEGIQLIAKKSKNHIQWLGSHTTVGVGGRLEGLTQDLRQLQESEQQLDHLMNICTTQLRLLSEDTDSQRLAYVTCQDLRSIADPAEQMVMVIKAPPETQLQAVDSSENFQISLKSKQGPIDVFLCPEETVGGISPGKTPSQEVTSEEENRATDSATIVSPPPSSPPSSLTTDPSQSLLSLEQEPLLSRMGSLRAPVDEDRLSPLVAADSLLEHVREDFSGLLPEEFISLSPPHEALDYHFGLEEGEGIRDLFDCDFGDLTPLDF
Chain of CCAAT/enhancer-binding protein beta (Homo sapiens) (P17676 whole entry, looked up, the tested form may be a part): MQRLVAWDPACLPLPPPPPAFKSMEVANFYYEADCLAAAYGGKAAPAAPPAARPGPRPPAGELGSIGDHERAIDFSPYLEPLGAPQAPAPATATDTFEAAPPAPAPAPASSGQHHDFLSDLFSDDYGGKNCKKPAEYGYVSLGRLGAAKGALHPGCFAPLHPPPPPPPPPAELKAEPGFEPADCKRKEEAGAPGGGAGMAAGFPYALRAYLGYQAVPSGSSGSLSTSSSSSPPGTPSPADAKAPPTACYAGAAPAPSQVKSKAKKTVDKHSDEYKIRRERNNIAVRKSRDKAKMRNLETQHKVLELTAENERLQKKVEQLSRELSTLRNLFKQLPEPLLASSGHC
Chain of Retinoic acid receptor alpha (Homo sapiens) (P10276 whole entry, looked up): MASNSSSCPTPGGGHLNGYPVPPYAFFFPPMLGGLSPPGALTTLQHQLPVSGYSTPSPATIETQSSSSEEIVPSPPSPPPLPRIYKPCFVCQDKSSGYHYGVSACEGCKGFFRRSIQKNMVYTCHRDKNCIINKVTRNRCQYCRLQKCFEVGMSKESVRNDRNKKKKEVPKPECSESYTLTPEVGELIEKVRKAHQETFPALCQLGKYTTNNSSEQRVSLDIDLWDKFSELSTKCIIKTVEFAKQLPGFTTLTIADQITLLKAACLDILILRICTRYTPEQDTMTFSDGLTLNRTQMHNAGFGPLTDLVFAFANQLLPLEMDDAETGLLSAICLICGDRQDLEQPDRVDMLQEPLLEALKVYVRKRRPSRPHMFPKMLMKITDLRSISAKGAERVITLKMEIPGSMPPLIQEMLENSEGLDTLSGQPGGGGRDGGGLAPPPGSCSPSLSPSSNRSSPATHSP
Chain of Hepatocyte nuclear factor 3-beta (Homo sapiens) (Q9Y261 whole entry, looked up): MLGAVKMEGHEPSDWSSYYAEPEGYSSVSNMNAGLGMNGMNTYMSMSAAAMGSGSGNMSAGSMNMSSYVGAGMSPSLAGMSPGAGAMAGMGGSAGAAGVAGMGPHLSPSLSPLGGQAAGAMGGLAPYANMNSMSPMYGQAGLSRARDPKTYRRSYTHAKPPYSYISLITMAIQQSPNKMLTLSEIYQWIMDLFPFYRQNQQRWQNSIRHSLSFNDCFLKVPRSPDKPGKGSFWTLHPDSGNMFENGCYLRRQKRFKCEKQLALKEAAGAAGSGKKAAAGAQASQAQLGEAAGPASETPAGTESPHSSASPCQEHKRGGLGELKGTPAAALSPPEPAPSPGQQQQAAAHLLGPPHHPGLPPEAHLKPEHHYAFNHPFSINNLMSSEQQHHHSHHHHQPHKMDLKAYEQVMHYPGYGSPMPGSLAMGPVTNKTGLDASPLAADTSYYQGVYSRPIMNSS
Chain of Aryl hydrocarbon receptor (Homo sapiens) (P35869 whole entry, looked up): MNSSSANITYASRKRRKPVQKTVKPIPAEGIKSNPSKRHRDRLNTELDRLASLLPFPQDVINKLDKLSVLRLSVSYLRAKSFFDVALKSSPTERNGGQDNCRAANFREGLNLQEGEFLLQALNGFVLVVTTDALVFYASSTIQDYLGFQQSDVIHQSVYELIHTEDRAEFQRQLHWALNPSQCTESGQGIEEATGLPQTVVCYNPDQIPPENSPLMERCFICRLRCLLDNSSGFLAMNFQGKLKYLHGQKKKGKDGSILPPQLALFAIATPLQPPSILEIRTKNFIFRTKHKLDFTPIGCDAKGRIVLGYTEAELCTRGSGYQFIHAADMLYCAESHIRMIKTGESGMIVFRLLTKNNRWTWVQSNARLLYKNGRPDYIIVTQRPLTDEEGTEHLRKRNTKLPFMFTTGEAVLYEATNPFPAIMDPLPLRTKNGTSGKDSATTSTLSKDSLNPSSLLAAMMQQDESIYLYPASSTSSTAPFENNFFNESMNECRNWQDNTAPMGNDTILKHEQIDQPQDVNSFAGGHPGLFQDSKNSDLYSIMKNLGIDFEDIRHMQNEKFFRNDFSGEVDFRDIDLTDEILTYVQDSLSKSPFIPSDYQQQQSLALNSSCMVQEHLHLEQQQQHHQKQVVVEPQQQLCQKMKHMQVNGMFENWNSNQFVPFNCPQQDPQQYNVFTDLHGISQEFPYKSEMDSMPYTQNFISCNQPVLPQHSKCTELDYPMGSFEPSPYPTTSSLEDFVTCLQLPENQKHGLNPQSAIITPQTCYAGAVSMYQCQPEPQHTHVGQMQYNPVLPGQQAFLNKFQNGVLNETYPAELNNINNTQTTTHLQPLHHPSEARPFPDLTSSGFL

CCCCCCCCOC(=O)c1ccccc1C(=O)OCCCCCCCC
not listed: [18] | [19] | [20]
inactive: all other assays above

Clc1ccc(Cl)cc1
not listed: [18] | [19] | [20]
inactive: all other assays above

CCOCCOC(C)=O
not listed: [19] | [20]
inactive: all other assays above

O=C(N[C@H]1CN2CCC1CC2)c1cc2ccoc2cn1
not listed: [18] | [20]
inactive: all other assays above

Oc1ccc(Cl)cc1Cl
active: [12] 75.9 µM
not listed: [20]
inactive: all other assays above

CN(C)c1nc(=O)n(C2CCCCC2)c(=O)n1C
not listed: [7] | [18] | [19] | [20]
inactive: all other assays above

CCC(C)(CC)c1cc(NC(=O)c2c(OC)cccc2OC)on1
active: [1] 1.16 µM | [2] 1.48 µM | [4] 32 µM | [20] 20.5 µM | [7] 12.7 µM
not listed: [12] | [18] | [19]
inactive: all other assays above

CC#Cc1cc(C)nc(Nc2ccccc2)n1
active: [4] 75 µM | [9] 140 µM | [10] 67.5 µM
not listed: [18] | [20]
inactive: all other assays above

ClC1=C(Cl)[C@]2(Cl)[C@@H]3[C@H]4C[C@H]([C@@H]5O[C@H]45)[C@@H]3[C@@]1(Cl)C2(Cl)Cl
active: [4] 5.08 µM | [7] 1.14 µM | [12] 0.279 µM
not listed: [18] | [19] | [20]
inactive: all other assays above

CCCN(CCC)N=O
active: [12] 46.4 µM
not listed: [18] | [19] | [20]
inactive: all other assays above

ClC1=C(Cl)[C@]2(Cl)[C@@H]3[C@@H]4C[C@@H]([C@H]5O[C@@H]45)[C@@H]3[C@@]1(Cl)C2(Cl)Cl
active: [4] 16.7 µM | [7] 0.571 µM | [12] 1.04 µM
not listed: [18] | [19] | [20]
inactive: all other assays above

CCCCCCOC(=O)c1ccccc1C(=O)OCCCCCC
active: [5] 45.3 µM | [12] 4.15 µM
not listed: [19] | [20]
inactive: all other assays above

O=NN(c1ccccc1)c1ccccc1
active: [5] 118 µM | [12] 26.1 µM
not listed: [19] | [20]
inactive: all other assays above
